A short description of assay [1]: liver-stage malaria parasite growth inhibition, primary screen, cell-based, HepG2, luciferase luminescence, HepG2 viability (AID 624349).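 Note: 100% = mean of DMSO negative control wells on the same plate.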 Particulars: P. berghei liver stage in HepG2, luciferase luminescence, concentration not given here; parasite load remaining: stronger effect = lower value; viability: measured here: HepG2 viability without parasites.
Assay [2] can be described thus: stimulators of nuclear beta-catenin in C2C12, primary screen, imaging, WNT3A-conditioned medium, mouse C2C12, NPC library (AID 1117326; in the data active = nuclear beta-catenin stimulation mostly above about 4.2%, no sharp cut-off; inactive = mostly below about 10%). To be noted: stronger effect = higher value.
Assay [3] in a line: stimulators of insulin release from INS-1E, primary screen, cell-based, 5 mM glucose, NPC library (AID 1117329;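 active = compound raises insulin release from rat beta cells at 5 mM glucose, no numeric limit stated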). To be noted: rat INS-1E insulin secretion, at 10 µM, stronger effect = higher value.
Assay [4] in a line: growth inhibition of GSK3B-pretreated HCT116 cells – cell-based, CellTiter-Glo, 0.2 to 20 µM (AID 1117336;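 active = compounds lowering colon cancer cell viability after pretreatment blocking the GSK3B kinase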). Particulars: HCT116 viability after GSK3B inhibitor, at 20 µM, stronger effect = higher value.
The nature of assay [5]: inhibition of endothelial tube formation, primary screen, imaging, VEGF stimulated, CD31 staining, tube area, NPC library (AID 1117340;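 active = compound that reduces growth-factor-driven endothelial tube area in a mixed cell culture, no cutoff stated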). To be noted: VEGF-stimulated ADSC/ECFC co-culture, at 10 µM, stronger effect = higher value.
Assay [6] can be described thus: glucagon-like peptide 1 release enhancers, primary assay, NCI-H716 cell line, NPC library (AID 1117341;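 active = compound raises GLP1 secretion from the human gut endocrine cells, with no numeric limit stated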). To be noted: NCI-H716 cells, at 10 µM, stronger effect = higher value.
The nature of assay [7]: HCT116 colon cancer cell growth inhibition, primary screen, CellTiter-Glo luminescence, NPC library (AID 1117342;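 active = compounds that lower survival of HCT116 colon cancer cells in the luminescence readout, no numeric limit stated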). Particulars: at 20 µM (top of the series). (Cellular ATP, detected with luciferase, serves as a proxy for viable cell number.)
The nature of assay [8]: CellTiter-Glo luminescent readout of SW480 viability loss, NPC library primary (AID 1117343;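 active = compounds that lower viability of the colon cancer cells in the luminescence readout, with no numeric limit stated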). Particulars: CellTiter-Glo luminescence; at 20 µM (top of the series).
Assay [9] is described as follows: decreased DLD-1 cellular survival, CellTiter-Glo luminescent readout, NPC compound collection, primary HTS (AID 1117346;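 active = compounds that lower survival of DLD-1 colon cancer cells in the luminescence readout, no cutoff given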). To be noted: DLD-1 viability, CellTiter-Glo luminescence; at 20 µM (top of the series).
Assay [10] is described as follows: sensitizers of A549 cells to miR-34 induction, primary screen, imaging, A549 dox-inducible miR-34, nuclei and caspase counts (AID 1347080;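 active = compounds whose cell count with miR-34 switched on is under 0.7 times the count with it off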). To be noted: A549 miR-34 inducible, Hoechst nuclei count, 48 h.
A short description of assay [11]: viability rescue of complex I mutant cybrids, primary screen, cell-based, galactose medium, ATP luminescence (AID 1645843;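 active = z-score of at least 1.8 in each of two replicates, scored against plate mean and spread of sample wells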;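 note: positive z means more ATP and so rescue of galactose-driven cybrid death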). To be noted: complex I mutant cybrid cells, 72 h, stronger effect = higher value.
The target in assay [12] is 6-phosphogluconate dehydrogenase, decarboxylating (Homo sapiens) (UniProt P52209). Kind of assay: 6PGD enzyme inhibitors, primary screen, biochemical, human, recombinant enzyme, NADPH absorbance (AID 1159550;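 active = at least 20% inhibition of 6-phosphogluconate dehydrogenase activity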). Particulars: recombinant 6PGD, NADPH absorbance 341 nm; at 10 µM; stronger effect = higher value.
Chain of 6-phosphogluconate dehydrogenase, decarboxylating (Homo sapiens) (P52209 whole entry, looked up): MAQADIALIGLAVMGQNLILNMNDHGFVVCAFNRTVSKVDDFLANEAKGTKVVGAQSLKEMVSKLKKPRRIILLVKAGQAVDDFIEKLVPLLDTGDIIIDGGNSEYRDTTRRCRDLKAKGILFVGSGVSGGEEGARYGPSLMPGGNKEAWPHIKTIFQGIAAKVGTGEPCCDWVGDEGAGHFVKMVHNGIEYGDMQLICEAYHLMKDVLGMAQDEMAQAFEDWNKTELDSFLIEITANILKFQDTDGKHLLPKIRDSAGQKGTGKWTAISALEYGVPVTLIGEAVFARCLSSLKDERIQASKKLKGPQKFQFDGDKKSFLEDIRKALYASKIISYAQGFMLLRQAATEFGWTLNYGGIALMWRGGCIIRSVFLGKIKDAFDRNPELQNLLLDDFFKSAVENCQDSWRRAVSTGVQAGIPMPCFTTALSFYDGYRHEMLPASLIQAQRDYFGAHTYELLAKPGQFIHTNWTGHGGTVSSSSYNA
Assay [13] can be described thus: survival rescue of mitochondrial mutant cells in low glucose, primary screen, MELAS cybrids, Rieske KO mouse fibroblasts, CellTiter-Glo (AID 1508586;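 active = mean z-score across replicates of 1.96 or higher in either the MELAS or the Rieske mutant cell line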;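 note: z relative to plate mean and SD of compound and empty wells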).
Assay [14] in a line: differential killing of epithelial or mesenchymal cells, primary screen, imaging, PC-3E GFP, TEM4-18 mCherry, co-culture (AID 1345086;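 active = compounds killing one labelled cell type while sparing the other, by normalised counts and ratio limits, not self-fluorescent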;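 note: cells exposed to compound for 72 h before imaging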;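 for red/green cell ratio (normalised): normalised mesenchymal count divided by normalised epithelial count so high means epithelial killing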). To be noted: imaging cell counts, at 1 µM.
Assay [15] deals with Aerobactin synthetase IucA (Klebsiella pneumoniae hvKP1). Kind of assay: Biochemical IucA enzyme inhibition primary screen of the Spectrum library (AID 1346200; call rule not given here;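 note: 100% = wells without compound and 0% = wells lacking enzyme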). Particulars: malachite green pyrophosphate, A620, at 8 µM, stronger effect = lower value.
Assay [16] has as its target NAD(+) hydrolase SARM1 (Homo sapiens) (UniProt Q6SZW1). In words: SARM1 TIR NADase inhibitors, cell lysate, NAD-Glo luminescence (AID 1508614;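 active = compound whose remaining NAD level is above about 45 nM, limit read from the data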;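 note: higher remaining NAD means stronger inhibition of SARM1 NADase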). To be noted: SAM-TIR HEK293T lysate NADase, at 1 µM, stronger effect = higher value.
In assay [17] the target is Mitogen-activated protein kinase 7 (Homo sapiens) (UniProt Q13164). In words: ERK5 transactivation activators in reporter cells, primary screen, cell-based, HTS (AID 1508626;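 active = luciferase signal above three times the same-plate solvent-only control wells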;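 note: luciferase driven by Gal4-ERK5 fusion binding five Gal4 sites before minimal TATA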). Particulars: HeLa Gal4-ERK5 transactivation, 18 h, at 5 µM, stronger effect = higher value.
Chain of Mitogen-activated protein kinase 7 (Homo sapiens) (Q13164 whole entry, looked up, the tested form may be a part): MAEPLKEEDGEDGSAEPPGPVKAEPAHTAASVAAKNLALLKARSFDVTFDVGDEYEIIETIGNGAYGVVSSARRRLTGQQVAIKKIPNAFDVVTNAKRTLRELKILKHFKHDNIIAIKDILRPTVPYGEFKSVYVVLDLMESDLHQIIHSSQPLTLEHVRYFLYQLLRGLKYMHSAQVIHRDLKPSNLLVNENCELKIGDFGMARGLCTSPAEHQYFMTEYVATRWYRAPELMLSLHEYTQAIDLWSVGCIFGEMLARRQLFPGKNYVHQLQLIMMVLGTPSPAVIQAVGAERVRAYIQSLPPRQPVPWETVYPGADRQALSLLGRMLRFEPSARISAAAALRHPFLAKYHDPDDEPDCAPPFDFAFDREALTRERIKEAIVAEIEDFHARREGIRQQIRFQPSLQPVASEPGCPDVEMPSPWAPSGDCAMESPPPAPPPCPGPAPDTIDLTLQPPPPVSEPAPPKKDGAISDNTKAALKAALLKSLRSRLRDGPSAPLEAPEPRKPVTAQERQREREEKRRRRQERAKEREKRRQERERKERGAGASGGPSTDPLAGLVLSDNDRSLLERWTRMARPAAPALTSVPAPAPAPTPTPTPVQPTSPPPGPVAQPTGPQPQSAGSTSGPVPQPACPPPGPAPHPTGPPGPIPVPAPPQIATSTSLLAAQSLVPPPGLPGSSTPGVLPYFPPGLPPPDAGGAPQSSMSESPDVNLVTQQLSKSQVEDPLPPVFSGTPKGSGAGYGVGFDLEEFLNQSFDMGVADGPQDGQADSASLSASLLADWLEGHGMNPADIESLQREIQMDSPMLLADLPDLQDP
[18] abbreviates: measured here: relative caspase fold change +Dox/-Dox.
The mark [19] stands for this setting: measured here: total cells with miR-34 induction, stronger effect = lower value.
The mark [20] stands for this setting: measured here: total cells without miR-34 induction.

The values below come from PubChem BioAssay.

Values joined by “and” are separate entries in the source; they are usually repeats but may differ in a detail not shown here. Equal values may be shown once. Active and inactive are the calls of the source. Cut-off read from the data, not from the text of the source, unless noted: active = parasite load remaining mostly below about 12% (no sharp cut-off); inactive = mostly above about 10%.

Chain of NAD(+) hydrolase SARM1 (Homo sapiens) (Q6SZW1 whole entry, looked up, the tested form may be a part): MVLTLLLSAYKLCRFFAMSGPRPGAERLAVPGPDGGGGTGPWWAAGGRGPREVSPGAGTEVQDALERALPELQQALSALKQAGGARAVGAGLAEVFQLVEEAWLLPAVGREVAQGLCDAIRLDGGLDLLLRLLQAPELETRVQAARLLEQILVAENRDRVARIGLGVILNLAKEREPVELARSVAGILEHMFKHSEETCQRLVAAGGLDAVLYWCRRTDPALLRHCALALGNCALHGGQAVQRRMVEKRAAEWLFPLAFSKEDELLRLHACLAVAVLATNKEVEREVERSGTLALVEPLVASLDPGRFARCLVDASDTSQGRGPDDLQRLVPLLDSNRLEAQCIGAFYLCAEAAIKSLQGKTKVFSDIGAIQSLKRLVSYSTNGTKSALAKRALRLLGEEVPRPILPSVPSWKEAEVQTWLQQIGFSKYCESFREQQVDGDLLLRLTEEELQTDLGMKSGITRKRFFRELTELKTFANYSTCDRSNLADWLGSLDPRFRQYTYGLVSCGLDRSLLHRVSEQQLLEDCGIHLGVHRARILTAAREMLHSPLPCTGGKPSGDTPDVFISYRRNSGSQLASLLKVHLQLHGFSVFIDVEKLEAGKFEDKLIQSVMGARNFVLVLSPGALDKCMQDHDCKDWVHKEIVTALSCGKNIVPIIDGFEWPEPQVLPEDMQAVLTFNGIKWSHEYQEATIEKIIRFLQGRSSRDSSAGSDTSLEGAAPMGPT

By viability is commonly meant a read-out of living cells in per cent, often relative to untreated cells. As for `CN1C(=O)CN=C(c2ccccc2)c2cc([N+](=O)[O-])ccc21`, the parasite load remaining in assay [1] is 83.1% (inactive). Moreover, the viability in assay [1] amounted to 68.8%. Moreover, the nuclear beta-catenin stimulation in assay [2] (at 10 µM) is 0.5% (inactive); in assay [2] (stimulation, at 2 µM), 0.9%. In addition, the insulin secretion stimulation in assay [3] is -0.2% (inactive). The viability decrease in [4] was -4.25% (inactive). Moreover, the tube area decrease in assay [5] was -18.8% (inactive). The GLP1 secretion stimulation in [6] is 3.3% (inactive). In [7], the inhibition of viability was -16.9% (inactive). The viability decrease (inhibition) in [8] was 18.1% (inactive); in [9], 1.05% (inactive). Further, the values for the fold change in assay [10] (stronger effect = lower value) and in assay [10] (setting [18]) were 0.947 (inactive) and 1.19, respectively. In addition, the figures for the cell count in assay [10] (setting [19]) and in [10] (setting [20]) were 9100 and 9610, respectively. In addition, in assay [11], the z-score is 0.65 (inactive).

As for `O=C(O)C(Cl)Cl`, the parasite load remaining in assay [1] is 106% (inactive). Further, in assay [1], the viability came out at 113%. For the same compound, the nuclear beta-catenin stimulation in [2] (at 10 µM) is 1.9% (inactive); in assay [2] (stimulation, at 2 µM) it was 0%. For the same compound, the insulin secretion stimulation in assay [3] is -1.6% (inactive). For the same compound, the viability decrease in assay [4] is -4.8% (inactive). For the same compound, the tube area decrease in assay [5] is -7.2% (inactive). Further, the GLP1 secretion stimulation in [6] was -2% (inactive). The inhibition of viability in [7] was -9.3% (inactive). The results for the viability decrease (inhibition) in assay [8] and in [9] were 38.4% (inactive) and 8.5% (inactive), respectively. For the same compound, the fold change is 1.04 (inactive) in assay [10] (stronger effect = lower value); 0.958 (inactive) in assay [10] (stronger effect = lower value, cell number ratio, induced over uninduced); 1.82 and 1.65 in assay [10] (setting [18]). Further, the cell count was 10400 and 8960 in assay [10] (setting [19]); 10100 and 9360 in assay [10] (setting [20]). The z-score in assay [11] is 0.605 (inactive) and 0.045 (inactive).

As usually defined, the inhibition is the change of the read-out against control, counted positive when it falls. On to `CN[C@@H](C)[C@H](O)c1ccccc1`, for which the nuclear beta-catenin stimulation in assay [2] (at 10 µM) was 1.4% (inactive); in assay [2] (stimulation, at 2 µM) it was 0.6%. In assay [3], the insulin secretion stimulation is 0% (inactive). In addition, in assay [4], the viability decrease was -2.5% (inactive). Also, the tube area decrease in [5] is -1.6% (inactive). Moreover, the GLP1 secretion stimulation in [6] is 0.8% (inactive). Moreover, the inhibition of viability in assay [7] is -12.5% (inactive). The viability decrease (inhibition) was 5.5% (inactive) in assay [8] and -4.6% (inactive) in assay [9]. Besides, the inhibition in assay [12] was 16.5% (inactive).

For `CCOC(=O)c1cncn1C(C)c1ccccc1` (stereo not drawn), the parasite load remaining in assay [1] is 51% (inactive) and 69.2% (inactive). Moreover, the viability in [1] is 95.5% and 111%. Besides, the nuclear beta-catenin stimulation in assay [2] (at 10 µM) is 1.8% (inactive); in [2] (stimulation, at 2 µM) it was 3.6%. In addition, the insulin secretion stimulation in assay [3] was -0.5% (inactive). In addition, the viability decrease in assay [4] was -7.2% (inactive). In addition, the tube area decrease in assay [5] was 11% (inactive). Also, the GLP1 secretion stimulation in assay [6] was -1.9% (inactive). In addition, in assay [7], the inhibition of viability is -15.8% (inactive). The viability decrease (inhibition) in assay [8] was 22.4% (inactive); in [9], -22.4% (inactive). Besides, the z-score in [13] (MELAS cybrid survival, CellTiter-Glo 48 h, stronger effect = higher value) was -0.441 (inactive); in [13] (Rieske KO mouse fibroblast survival, CellTiter-Glo 72 h), 0.585; in assay [11] it was 0.035 (inactive) and 0.295 (inactive).

As to `N#Cc1nn(-c2c(Cl)cc(C(F)(F)F)cc2Cl)c(N)c1S(=O)C(F)(F)F` (stereo not drawn), the parasite load remaining in [1] was 148% (inactive) and 35.4% (inactive). For the same compound, the viability in assay [1] was 82.8% and 121%. Also, the nuclear beta-catenin stimulation in assay [2] (at 10 µM) is 6.4% (inactive); in assay [2] (stimulation, at 2 µM) it was 2.1%. For the same compound, the insulin secretion stimulation in assay [3] was 0.5% (inactive). Besides, the viability decrease in [4] was -53.1% (inactive). For the same compound, the tube area decrease in assay [5] is 9.4% (inactive). In assay [6], the GLP1 secretion stimulation is -1.4% (inactive). The inhibition of viability in assay [7] is 17.3% (inactive). The viability decrease (inhibition) in [8] was 42.7% (inactive); in assay [9], 6.4% (inactive). In addition, in assay [14] (actives lie on both sides), the red/green cell ratio (normalised) is 0.9 (inactive). Also, the normalised cell number in assay [14] (measured here: epithelial PC-3E GFP cell survival) is 1; in assay [14] (measured here: mesenchymal TEM4-18 mCherry cell survival), 0.9. Further, the activity remaining in [15] is 115% (inactive). In addition, the fold change in assay [10] (stronger effect = lower value) is 0.962 (inactive) and 0.928 (inactive); in assay [10] (setting [18]), 1.07 and 3.63. Besides, the cell count is 4080 and 11800 in assay [10] (setting [19]); 4240 and 12700 in assay [10] (setting [20]). Further, the remaining NAD in [16] is 10 nM (inactive). For the same compound, the luciferase signal in assay [17] was 40 AU (inactive).
